# Screening data from PubChem.
# MITF act – increases MITF-driven TRPM1 promoter luciferase signal. SK-MEL-5 TRPM1-promoter luciferase, 24 h; % of positive control, neutral wells = 0. 300,000 tested, 0.75% active. activation, % at 12.5 µM. AID 588334;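 active = mean activation of at least 80% with every replicate also reaching 80%; inconclusive = mean reaches 80% but some replicate falls short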;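 also: 0% = neutral control wells and 100% = parthenolide positive control wells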
# NSD2 HMT inh – blocks human histone methyltransferase NSD2; 310,000 tested, 0.54% active; AID 743445; O96028; inhibition, % at 12.5 µM; NSD2 peptide methylation, AlphaScreen, 120 min
# Dyrk1A ADPGlo – blocks rat Dyrk1A kinase activity. ADP-Glo luminescence, NFATc1 peptide. 310,000 tested, 0.43% active. inhibition, % at 12.5 µM. Q63470;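 also: plate controls were vehicle with enzyme for no effect and no enzyme for full effect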
# Wnt act – Wnt/beta-catenin pathway activation | Wnt/beta-catenin reporter cell assay, activator, plate reader | activation, % at 9.35 µM | 300,000 tested, 1.2% active | AID 743398; in the data active = activation above about 30%, passing the limit was not always enough; inconclusive = no clear call, values can overlap the other calls;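 also: 0% = neutral control wells and 100% = positive control wells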
# GSIS activator – GLuc luminescence reporter in INS-1E cells, primary screen for activators of glucose-dependent secretion of insulin. INS-1E GLuc reporter insulin secretion, 2-3 h. AID 743287. 370,000 tested, 0.61% active. activation, % at 16.6 µM;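 active = lowest replicate activation of at least 40%, so every replicate reaches that level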;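 also: 0% = median of neutral control wells and 100% = median of IBMX positive control wells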
# miR122 inh – blocks miR-122 activity in Huh7 sensor cells. Huh7 miR-122 Renilla luciferase sensor, 48 h; neutral wells = 0, positive control = 100. activation (reporter increase), % at 12.5 µM. 340,000 tested, 0.3% active;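 active = mean replicate activation score at least 90 and every replicate individually at or above 90; inconclusive = only one of the two criteria met; inactive = neither criterion met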;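 also: higher luciferase means less miR-122 activity so hits act as miR-122 inhibitors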
# * marks the source's active call; other numbers are inactive results; ? = inconclusive; / = not tested or not shown; [ ] = another dose, or the depositor's remark. Shown are actives, neighbours in structure and some others; about 2.4% of the full set was active somewhere. Rule as the data show it, unless noted: active = inhibition above about 50%; inactive = the rest.
SMILES,MITF act,NSD2 HMT inh,Dyrk1A ADPGlo,Wnt act,GSIS activator,miR122 inh
c1ccc(CSc2ccc(-c3ccco3)nn2)cc1,44,2,1,52*,9,/
On1onc2c3cc(-c4ccccc4)nc3ccc21,-14,-1,4,39*,3,/
C[C@@H]1CCCCO[C@H](CN(C)Cc2ccc(C(=O)O)cc2)[C@@H](C)CN([C@H](C)CO)C(=O)c2cc(NS(=O)(=O)c3ccccc3)ccc2O1,/,/,/,/,26,9[16.7 µM]
COc1ccccc1NC(=O)Nc1ccc2c(c1)C(=O)N(C)C[C@H](OC)[C@H](C)CN(C)[C@@H](C)CO2,/,/,/,/,6,/
CNC[C@H]1Oc2ccc(NC(C)=O)cc2C(=O)N(C)C[C@@H]1C,/,/,/,/,14,/
c1ccc(CN2CN=C(Nc3nc4ccccc4s3)NC2)cc1,4,1,-5,9,/,-5
COc1ccc(NC(=O)c2cc(-c3cccs3)on2)cc1,110*,-4,-3,?,-21,-14
O=C(CN(C1CCCCC1)S(=O)(=O)c1ccc(Cl)cc1)NCc1cccnc1,9,0,2,-3,/,100*
Cc1ccc2nc(-c3ccc(NC(=O)COCC(=O)O)cc3)sc2c1,/,-2,21,38*,-3,/
COc1ccc(NS(=O)(=O)c2cc(NC(=O)COc3ccc(OC)cc3)ccc2N2CCOCC2)cc1,8,-3,/,19,-13,110*
Cc1ccccc1-c1ccc([C@@H]2[C@@H](CO)N3C(=O)CN(C(=O)c4cccnc4)C[C@@H]23)cc1,/,/,/,/,4,/
O=C(Nc1nccs1)c1ccc(-c2cccc([N+](=O)[O-])c2)o1,59,4,-1,60*,15,6
CCOC(=O)c1cnc(SCc2ccccc2)nc1N,107*,/,4,/,/,-12
CC1(C)CC(=O)C(N=Nc2ccc(Br)cc2)=C(O)C1,/,0,/,70*,12,-12
Nc1ccc2oc(-c3ccccn3)nc2c1,48,1,-3,44*,/,-2
COc1ccccc1NC(=O)COC(=O)c1c(C)nn(-c2ccccc2)c1C,100*,-4,3,-2,-15,/
COc1ccc(-c2ccc(C3[C@H]4CNC[C@@H]3N4S(=O)(=O)c3cccc(OC)c3)cc2)cc1 (stereo partly drawn),/,/,/,/,-13,/
COc1cc(C(=O)N=c2sc3ccccc3n2C)cc(OC)c1OC,18,-1,1,2,26,/
NC(=O)C1CC(=O)N(c2ccc(OCC(=O)Nc3ccc(F)cc3)cc2)C1 (stereo not drawn),8,-1,/,3,9,-12
COc1ccc2c3c(n(C)c2c1)[C@H](CO)N(C)CC31CCN(S(C)(=O)=O)CC1,/,/,/,/,19,/
c1ccc(CSCc2nc3ccccc3[nH]2)cc1,111*,8,3,/,-3,-8
COC(=O)c1c(C)[nH]c(C(=O)C(C)OC(=O)C2CC(=O)N(CCc3ccccc3)C2)c1C (stereo not drawn),-7,2,8,50*,/,-4
CC(C)CC#Cc1ccc([C@@H]2[C@@H](CO)N3C(=O)CN(C(=O)c4ccc5c(c4)OCO5)C[C@@H]23)cc1,/,/,/,/,-12,/
COc1cc(C(=O)NCCOc2ccccc2C)c(Br)c(OC)c1OC,6,-1,5,-5,-10,/
CCCNC(=O)N1CC2(CCN(CC3CCCC3)CC2)c2c(n(C)c3cc(OC)ccc23)[C@H]1CO,/,/,/,/,-1,/
SMILES,MITF act,NSD2 HMT inh,Dyrk1A ADPGlo,Wnt act,GSIS activator,miR122 inh
COc1cc2sc3cc(NCc4ccc(C)o4)ccc3c(=O)c2cc1OC,109*,/,/,?,7,4
COCC(=O)N(C[C@H]1N[C@H](CO)[C@@H]1c1ccc(C2=CCCC2)cc1)C(C)C,/,/,/,/,-8,14[16.7 µM]
COc1ccc(S(=O)(=O)N(C)C[C@@H]2Oc3ccc(NC(=O)Nc4ccc(C(F)(F)F)cc4)cc3C(=O)N([C@@H](C)CO)C[C@@H]2C)cc1,/,/,/,/,-8,-7[16.7 µM]
CC(C)C#Cc1ccc([C@@H]2[C@@H](CO)N3C(=O)CN(C(=O)c4ccc5c(c4)OCO5)C[C@H]23)cc1,/,/,/,/,-14,/
O=C(Nc1ccccc1)N1CC=C(c2ccc(F)cc2)CC1,103*,-1,4,/,-14,-4
C[C@@H]1CN([C@@H](C)CO)C(=O)c2cc(C#CCN(C)C)cnc2O[C@@H]1CN(C)Cc1cccc(C(=O)O)c1,/,/,/,/,20,-2[16.7 µM]
CCN1CCN(c2cc(C)c3cc(NC(=O)c4cc(OC)cc(OC)c4)ccc3n2)CC1,7,8,13,32*,16,-2
CCC(=O)N1[C@H](CO)[C@H](c2ccccc2)C12CN(C(=O)Nc1cccc(OC)c1)C2,/,/,/,/,-5,/
O=C(NCCc1ccc(Cl)cc1)c1ccc2c(c1)OCO2,46,0,/,37*,10,4
CC1CCCN(C(=O)CSc2nc3ccccc3o2)C1 (stereo not drawn),/,-5,2,?,/,-4
COc1ccc(CCn2nnc(-c3ccc(NC(C)=O)c(Cl)c3)n2)cc1,/,-4,1,/,81*,-9
Cc1nc(-c2ccccc2)nc2[nH]c(C(C)C)cc(=O)c12,5,1,-3,68*,3,5
COc1ccc(N/C=C/C(=O)c2ccc(OC)c(OC)c2)cc1,15,0,-3,21,16,-4
O=C(Nc1ccc(F)cc1)NC1CCCCCCC1,105*,0,-4,12,12,4
O=C1N[C@@H](Cc2ccccc2)COCc2cn(nn2)CC[C@@H]1Cc1ccc(-c2ccccc2)cc1,/,/,/,/,4,/
Cc1ccc(-c2n[nH]c(=S)n2/N=C/c2c(C)nn(-c3ccccc3)c2C)cc1,0,-2,2,1,203*,/
COCc1nc(-c2ccc(-c3ccccc3)nc2OC)no1,/,-17,8,49*,/,-1
Cc1ccc(OCC(=O)O/N=C(\N)c2ccccn2)cc1C,/,-3,/,39*,/,-4
O=c1[nH]n2c(=O)c3c([nH]c2c1N=Nc1cccc(Cl)c1)CCC3,6,10,32,2,-22,-11
Cc1cc(NC(=O)COC(=O)c2oc3c(Cl)cccc3c2C)no1,-11,-1,-5,1,65*,-7
C[C@H](CO)N1C[C@H](C)[C@@H](CN(C)C(=O)Nc2ccc(F)cc2)OCCCC[C@H](C)Oc2ccc(NS(C)(=O)=O)cc2C1=O,/,/,/,/,5,-2[16.7 µM]
C[C@H]1CN([C@@H](C)CO)C(=O)c2cccc(NS(C)(=O)=O)c2O[C@@H]1CN(C)C(=O)Nc1cccc2ccccc12,/,/,/,/,-5,11[16.7 µM]
O=c1nc(N/N=C/c2c[nH]c3ccccc23)cn[nH]1,57,-3,3,41*,8,/
O=C(N/N=C/c1cc2c(cc1Cl)OCO2)c1ccccn1,68,0,-1,29,18,/
O=C(CCN1CCCCC1)NCC[C@@H]1CC[C@@H](NC(=O)C2CCCCC2)[C@H](CO)O1,/,/,/,/,27,/
Cn1c(-c2ccc(F)c(F)c2)cc2onc(-c3ccccc3)c2c1=O,116*,/,-7,64*,/,-1
COc1ccc(Nc2nc3ccccc3n2C)cc1,65,-1,5,41*,8,-7
CCCOC1CCCN(C(=O)c2cc(COc3ccc(F)c(F)c3)on2)C1 (stereo not drawn),90*,-3,0,21,-55,4
